Reference: PubChem BioAssay
Values without a mark were called inactive. No rule for the calls is given here.

Tested on: Aerobactin synthetase IucA (Klebsiella pneumoniae, hypervirulent)
Assay: IucA enzyme inhibition, biochemical, LOPAC library, absorbance readout (AID 1346212);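 also: 100% = no compound wells and 0% = no enzyme wells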
Conditions: IucA enzyme assay, absorbance (OD) readout; stronger effect = lower value;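 tested at 8 µM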

Row | Structure (SMILES) | remaining activity
1 | N#CC(C#N)=C(N)/C(C#N)=C/c1cc(O)c(O)c(O)c1 | 87.7%
2 | CCCCC#Cc1nc(N)c2ncn([C@@H]3O[C@H](C(=O)NCC)[C@@H](O)[C@H]3O)c2n1 | 96.4%
3 | C[C@]12CCC(=O)C=C1CC[C@@H]1[C@@H]2CC[C@@]2(C)[C@H]1CC[C@]2(O)C(=O)CO | 110%
4 | COC(=O)Nc1nc2ccc(C(=O)c3cccs3)cc2[nH]1 | 117%
5 | CC(C)[C@H]1c2ccc(F)cc2CC[C@@]1(CCN(C)CCCc1nc2ccccc2[nH]1)OC(=O)C1CC1 | 118%
6 | O=C(O)CCC/C=C\C[C@@H]1[C@@H](/C=C/[C@H](O)C2Cc3ccccc3C2)[C@@H](F)C[C@@H]1O | 97.7%
